# In ChEMBL document CHEMBL3988442, “University of Dundee, Small-Polar-MMV Screening Library” (2021):
# Among all 48,000 compounds or so, about 13,000 (27%) showed an effect of 50% or more. The list shows a part of the results.
# System: Wolbachia pipientis
# Assay: Anti-Wolbachia Cell-Based Screen
# Format: functional
# Design: scale not given: in the data most compounds retested in dose-response had high values
# Settings: 5 µM
row,SMILES,Percent Effect [%]
1,COc1ccc(F)cc1CSCC(=O)N(CCC#N)CCC#N,-2.312
2,CS(=O)(=O)CCn1ccc(NCc2ccc(C#N)cc2)n1,4.656
3,CCNC(=O)N1CCC(Cc2cccc(C(N)=O)c2)C1 (stereo unspecified),4.026
4,CN1CCN(CCCN(C)S(=O)(=O)C2CCCCC2)CC1,-3.997
5,Cc1nc(COc2nc(C(C)C)no2)cs1,5.061
6,Cc1n[nH]c(C)c1CCC(=O)N(C)Cc1cn[nH]c1-c1ccc(F)cc1,62.4
7,Cc1cccc(C(C)CNC(=O)N2CCOCC3(CCOCC3)C2)c1 (stereo unspecified),-15.26
8,O=C(NCCCn1cccn1)NCC(c1ccco1)N1CCCC1 (stereo unspecified),116.5
9,Cc1cccc(CSc2ncc(Cl)c(C(=O)O)n2)c1,112.8
10,CC(NC(=O)NCCCN1CCCC1=O)c1ccc(Cl)s1 (stereo unspecified),5.893
11,Cn1ccnc1C(=O)N1CCC2(CCN2Cc2ccc(F)cc2)C1.O=C(O)C(F)(F)F (stereo unspecified),107.3
12,COc1ccc(CN(C)C(=O)c2nnc(CN(C)C)o2)cc1,-11.59
13,Cc1cc(C)c2c(N3CCC(C(=O)N4CCCC4)CC3)ncnc2n1,96.05
14,CSCCC(NC(N)=O)C(=O)NCc1ccc(-n2cccn2)cc1 (stereo unspecified),-16.66
15,O=C(NCC1CC1)C1CCC2(CCN(C(=O)c3ccco3)CC2)O1 (stereo unspecified),87.87
16,Cc1ccc2c(n1)N(CCN(C)C)CCN(C(=O)c1cscn1)C2.O=C(O)C(F)(F)F.O=C(O)C(F)(F)F,28.27
17,Cc1ncncc1C(=O)N1CCCN(Cc2nccn2C(C)C)CC1,-12.73
18,CCNC(=O)C1CCCN(c2ccc(C#N)cc2C(F)(F)F)C1 (stereo unspecified),-8.319
19,COc1nccnc1N1CCN(Cc2cccc(C)c2)C(=O)C1,-1.846
20,COCCN1C[C@H]2CC[C@@H]1CN(C(=O)CCc1n[nH]c(C)c1C)C2,0.4749
21,Cc1nc2c(C(=O)N[C@H]3C[C@H]4CN(C)CCN4C3)cccc2[nH]1,8.866
22,Cn1ccnc1CN1CCN2C[C@H](Oc3ccccc3)C[C@H]2C1.O=C(O)C(F)(F)F.O=C(O)C(F)(F)F,-6.794
23,Cc1cc2c(cc1Cl)C=CC1(CCN(C(=O)N3CCOCC3)CC1)O2,95
24,Cn1c(NC(=O)CCS(=O)(=O)C2CCCC2)nc2cc(Cl)ccc21,1.786
25,Cn1cc(S(=O)(=O)N2CCN(S(=O)(=O)c3ccc(Br)s3)CC2)cn1,96.55
26,CCOc1ccc(C(F)(F)F)cc1NCc1cc(C)on1,-4.345

row,SMILES,Percent Effect [%]
1,CCCNC(=O)C(C)Nc1ccc(COCC)cc1 (stereo unspecified),-5.955
2,CC(NC(=O)Nc1ccccc1CN1CCOCC1)c1nnc(N)s1 (stereo unspecified),1.041
3,CCn1ccc(-c2cc(NCCCOc3ccccc3C)nc(C)n2)n1,161.9
4,O=C(O)c1cccnc1CN1CCOc2ccccc2C1,-4.779
5,Cc1cc(NC(=O)CNCc2csc(-c3cnccn3)n2)ccc1Cl,-4.536
6,CCOC1CC2(CCN(CCO)CC2)c2ccc(C)cc21 (stereo unspecified),12.38
7,O=C(NCC1CCOC1)c1cc(-c2cccc(Cl)c2)on1 (stereo unspecified),10.92
8,Cc1nc(N2CCOCC2)nc2c1COCC21CCN(CC(C)C)C1 (stereo unspecified),0.306
9,O=C(O)C1(n2ccc(-c3ccco3)n2)CCN(Cc2cccnc2)CC1,100.5
10,Cc1nc2c(cc1C(=O)O)CCN(Cc1ccsc1)CC2.O=C(O)C(F)(F)F.O=C(O)C(F)(F)F,107
11,O=C(C1CN(CC2CC2)CC12CCOCC2)N1CCCC1 (stereo unspecified),-4.912
12,CCCc1ncc(CN(C)C2CCCN(CCc3ccccc3)C2)cn1 (stereo unspecified),-21.26
13,Cc1ccc(S(=O)(=O)NC[C@H]2OC[C@@H](NCc3ccncc3)[C@@H]2O)cc1,-4.658
14,O=C(NCC(=O)N1CC2(CCCC2)c2c(F)cccc21)C1CC1,-3.819
15,O=C(O)C(F)(F)F.O=C1NC(c2ccccc2)=N[C@@]12CC[C@@H]1CN(Cc3ccccc3)C[C@@H]12,4.255
16,CCCc1ncc(CN(CCOC)Cc2cccs2)cn1,-13.63
17,Cc1ccc(CNc2cc(N3CCCC3CO)ncn2)s1 (stereo unspecified),116.3
18,CCc1cc(N(C)Cc2noc(CC(C)C)n2)ncn1,121.1
19,c1ccc2c(NCC3(N4CCOCC4)CCSC3)ncnc2c1 (stereo unspecified),-37.37
20,CN(CCCNC(=O)c1ccc(C#N)cc1)CC(F)(F)F,-0.8138
21,C[S+]([O-])c1nncn1CC(=O)c1ccc(Cl)c(Cl)c1 (stereo unspecified),17.05
22,CC(=O)c1ccc(CN2C[C@@H](CN3CCC(O)CC3)[C@@H](CO)C2)cc1,-12.65
23,Cc1cc(C)n(CC(=O)Nc2cc(-c3ccncc3)[nH]n2)n1,0.2765
24,O=C(C1CCCC1)N1CC2(CCNC2)OCc2ccccc21 (stereo unspecified),106
25,Cc1nccnc1N1C[C@H](NC(=O)CNS(C)(=O)=O)[C@@H](C2CC2)C1,-53.3
26,O=c1[nH][nH]cc1-c1ccnc(NCCCN2CCOCC2)n1,116.9

row,SMILES,Percent Effect [%]
1,Cc1nc(CN2CCCC(N(C)CCc3cccs3)C2)no1 (stereo unspecified),6.086
2,CC(C)(C)c1ccc(C2(C(=O)NCCS(C)(=O)=O)CC2)cc1,2.157
3,O=C(Nc1ncn(CC(=O)N2CCCCCC2)n1)C1CCCO1 (stereo unspecified),-2.557
4,CCc1n[nH]c(C2CN(C(=O)c3cnc(C)s3)CCO2)n1 (stereo unspecified),1.148
5,Cc1cnc2n1CCN(C)C21CCN(C(=O)CC(C)C)CC1.O=C(O)C(F)(F)F,6.371
6,O=C(NS(=O)(=O)c1ccc2c(c1)CCC2)C1COCCO1 (stereo unspecified),-6.627
7,CC(C)COC(C)C(=O)NCc1ccc(Cn2ccnc2)cc1 (stereo unspecified),0.5486
8,Cc1ncsc1CNC(=O)CCN1CCN(c2ccccn2)CC1,-8.127
9,COCCN1C(=O)CO[C@H]2CN(S(=O)(=O)c3ccccc3)C[C@H]21,1.954
10,CCN1CCN(S(=O)(=O)c2cnc(NC(C)=O)s2)CC1,-4.735
11,CCCn1ccc(C(=O)N2CCC(C)CC2)n1,-7.324
12,CCCS(=O)(=O)NC1CCc2c(ccc(=O)n2CC2CC2)C1 (stereo unspecified),-27.38
13,Cc1cccc(CN2C(=O)CCC23CCN(C(=O)N2CCCC2)CC3)n1.O=C(O)C(F)(F)F,96.5
14,CC(=O)Nc1cccc2c1ccn2CC(=O)Nc1nc[nH]n1,99.64
15,Cn1cc(C2CC(=O)NC23CCN(C(=O)NC2CC2)CC3)cn1 (stereo unspecified),102
16,Cc1cccc(N2CC[C@H]3[C@H]2CCN3C(=O)c2cnn(C)c2)n1,8.202
17,Cc1ccc(-c2ncc(C(=O)NCCS(N)(=O)=O)s2)c(C)c1,-6.964
18,O=C1O[C@@H]2CN(Cc3ccncc3)C[C@@H]2N1CCCN1CCOCC1,-10.63
19,O=C(CNC(=O)C1CCCC1)NCC(O)c1ccc2ccccc2c1 (stereo unspecified),-9.214
20,CC1CCN(c2ncc3c(n2)CN(c2ccccc2)C3=O)CC1,-3.671
21,Cc1ncc2c(n1)CN(Cc1nc(-c3ccsc3)oc1C)CC2,102.9
22,Cc1cccc(N2CCCC3(C2)CN(S(C)(=O)=O)CCO3)c1 (stereo unspecified),-0.08325
23,CCCn1ccnc1-c1nccn1CCn1cnnc1,87.43
24,Cc1nnsc1CN1C[C@@H]2CC[C@H](C1)N(Cc1ccccc1)C2,-5.089
25,CC(NCCCn1ccnc1)c1ccc(N2CCOC2=O)cc1 (stereo unspecified),-1.07
26,Cc1cc(C)c2c(N3CCN(CCN4CCOCC4)CC3)ncnc2n1,8.578

row,SMILES,Percent Effect [%]
1,Cc1ccc(C(C)NCc2cn(CCC(N)=O)c3ccccc23)cc1C (stereo unspecified),-0.5436
2,CCc1cc(NC2CCN(S(C)(=O)=O)CC2)n2nc(C)c(C)c2n1,-8.298
3,Cc1nc(CNC(=O)NCCc2ccc(N(C)C)cc2)cs1,2.73
4,O=C(CCN1CCOC(CNc2cccnn2)C1)NC1CCCCC1 (stereo unspecified),89.48
5,Cc1nnc(N2CCOC(C)(C(=O)N(C)C)C2)c2ccccc12 (stereo unspecified),78.63
6,CCc1nc(CN(C(C)=O)C2CCN(Cc3cnc(C)cn3)C2)no1 (stereo unspecified),-6.946
7,CC(C)(NCC(=O)NC(=O)NC1CC1)c1ccc2c(c1)OCO2,94.42
8,CC(C)n1cc(CN2CCCN(C(=O)C3(C)CCOCC3)CC2)cn1,-0.3166
9,CCc1nc2n(n1)CC(Nc1nc(C)cc(N(C)C)n1)CC2 (stereo unspecified),2.422
10,O=C1CC2(CCN(CCCO)CC2)CN1Cc1ccc(F)c(F)c1,111.9
11,CCC1=N[C@@]2(CC[C@@H]3CN(Cc4ccccc4C)C[C@@H]32)C(=O)N1.O=C(O)C(F)(F)F,-9.167
12,CN(C)CC(=O)N1CC(c2nn(C)c3nccnc23)C1,96.82
13,Cc1cc(N(C)Cc2c(C)noc2C)n2nc(C)c(C)c2n1,-2.032
14,Cc1sc(-c2ccco2)nc1C(=O)N(CC(N)=O)C1CCCC1,-7.156
15,COCCC(=O)N1CCc2cc(Cl)cc(Cl)c2C1,-13.08
16,COc1ccc([C@@H]2CN(C(=O)CCc3cc(Cl)no3)C[C@H]2N(C)C)cc1,-5.122
17,CN(C)C(=O)c1ccc2c(c1)N(C)C(CC(=O)NCc1ncc[nH]1)CO2 (stereo unspecified),-21.18
18,Cc1[nH]ccc1C(=O)N1CCC(c2nnc(Cn3ccnc3)n2C)CC1,6.251
19,Cc1nc(NC2CCCC2)cc(C2CCN2C(=O)c2cnn(C)c2)n1 (stereo unspecified),99.12
20,COCC1CN(C(=O)Cc2ccsc2)Cc2c1cnn2C (stereo unspecified),-19.19
21,CCCSc1nc(O)c(CC)c(=O)n1-c1ccccc1,-0.2298
22,O=C(c1cc(Br)ccc1Cl)N1CCN(Cc2ccco2)CC1,8.904
23,CCN(CC)C1CCN(c2nccc(C3CCCC3)n2)C1 (stereo unspecified),2.281
